# D1 agonist: agonists of human D1 dopamine receptor | P21728 | HEK293 T-REx D1 cells, calcium flux, agonist mode | activation, % at 2 µM | actives 1% (n = 360,000) | AID 504660; in the data active = activation above about 30%; also: 0% is about no effect
#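 Inducible HEK293 T-REx D1 cells, force-coupled to calcium signalling, were plated at 4000 cells/well with tetracycline and held overnight at 30 C. After no-wash calcium dye loading, compound-evoked calcium rise over 180 s flagged agonists.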
# DRD3 antagonist: antagonists of human D3 dopamine receptor | P35462 | max response, negative = inhibition, % | actives 2.5% (n = 360,000) | D3R cells, DiscoveRx beta-arrestin luminescence, antagonist mode; stronger effect = lower value; in the data active = max response below about -50%; inconclusive = no clear call, values can overlap the other calls; also: % is scaled to controls: 0 for no effect and ±100 for the full control effect
# Target sequence (P35462 whole entry, looked up): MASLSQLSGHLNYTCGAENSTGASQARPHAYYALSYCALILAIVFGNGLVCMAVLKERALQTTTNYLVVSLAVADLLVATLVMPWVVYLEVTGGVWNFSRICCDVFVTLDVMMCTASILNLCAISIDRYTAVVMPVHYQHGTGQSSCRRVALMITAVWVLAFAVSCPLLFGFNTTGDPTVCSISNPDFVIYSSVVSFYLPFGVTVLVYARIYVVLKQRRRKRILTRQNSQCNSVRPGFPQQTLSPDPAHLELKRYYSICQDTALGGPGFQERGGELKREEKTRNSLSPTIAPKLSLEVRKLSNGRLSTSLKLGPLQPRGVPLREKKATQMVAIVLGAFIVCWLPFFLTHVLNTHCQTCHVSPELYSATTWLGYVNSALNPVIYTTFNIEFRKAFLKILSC
#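 Cells expressing the human receptor were seeded at 1500 cells/well, incubated overnight at 37 degrees C in 5% CO2, then exposed to library compounds with dopamine controls for 90 minutes at 37 degrees C before luminescent detection.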
# D1 antag: antagonists of human D1 dopamine receptor; P21728; HEK293 TREx D1 cells, calcium flux, dopamine EC80; stronger effect = lower value; activity change, negative = inhibition, % at 10 µM; actives 3.2% (n = 360,000); AID 504652; in the data active = activity change below about -30%; also: % is scaled to controls: 0 for no effect and ±100 for the full control effect
#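 HEK293 T-REx cells expressing inducible, force-coupled D1 receptor; no-wash Ca dye, 30–90 min RT. Cmpd → 180 s read at 1 Hz → EC80 DA → 180 s read.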
# D1 potentiator: enhances dopamine response at the human D1 receptor | P21728 | HEK293 TREx D1 cells, calcium flux, dopamine EC20 potentiation | potentiation, % at 10 µM | actives 0.036% (n = 360,000); in the data active = potentiation above about 30%; also: 0% is about no effect
# DRD3 agonist: agonists of human D3 dopamine receptor; P35462; max activation, %; actives 0.58% (n = 410,000); D3R DiscoveRx beta-arrestin cells, luminescence, 90 min; in the data active = max activation above about 30%; also: 0% is about no effect
#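 Cells at 1500/well, incubated overnight, then treated with pinned compounds (dopamine as control) for 90 min at 37 degrees C. DiscoveRx reagent added for 30 - 60 minutes at room temperature; luminescence read.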
# ERG-DNA inh: inhibitors of human ERG Ets domain-DNA interaction. P11308. fluorescence polarization, His-ERG Ets domain / labelled DNA. Potency, µM (titrated, usually from 76.9 µM), for the others: top-dose FP activity, negative = inhibition, usual class: inhibitors. actives 0.028% (n = 370,000); active = well fitted inhibition curve with a large enough effect in the polarisation, with a control signal flat; inconclusive = small, poorly fitted or top-dose-only effect, or effect the other way, or a change in a side signal; inactive = no such curve, though single readings can be large or run the other way; the % refers to the polarisation;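 also: polarization taken with two DNA probes labelled with fluorescein and Texas red; potency is read from the fitted curve at half-maximal effect; % of control where 0% means no effect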
#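 His-tagged ERG Ets domain (1 uM in the protein solution; 300mM KCl, 50mM Tris-HCl, 1mM EDTA, 1mM DTT, pH 7.5) received compound, then a probe mix of 5 nM fluorescein-DNA and 100nM Texas-615-DNA. Fluorescence polarization was read for both dyes.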
# An asterisk follows results filed as active; ? = inconclusive; nt = not tested or not shown. Shown are actives, neighbours in structure and some others; about 6.1% of the full set was active somewhere.
SMILES,D1 agonist,DRD3 antagonist,D1 antag,D1 potentiator,DRD3 agonist,ERG-DNA inh
Cc1coc2cc3oc(=O)c(CCC(=O)NCCCN4CCOCC4)c(C)c3cc12,2,12,5,-8,11,6%
Cc1cccc(-c2nc(-c3ccncc3)no2)c1,6,15,-4,-1,24,9%
O=C(NCCN1CCC(n2c(=O)[nH]c3ccccc32)CC1)c1ccc(Cl)c(Cl)c1,nt,-85*,nt,nt,-15,nt
O=C(NCC(c1ccco1)N1CCc2ccccc2C1)C(=O)Nc1ccccc1 (stereo not given),3,-90*,-23,3,-34,8%
COC(=O)C1=C(C(=O)c2ccccc2)C(c2cccs2)n2nnnc2N1 (stereo not given),1,-60*,-14,-2,0,-2%
C/C(N)=C(/C#N)C(=O)CSc1nnnn1-c1ccc(C)cc1C,15,6,-16,-4,2,-2%
Cc1ccc(C(=O)C2CCN(CC(=O)NCc3ccc(F)cc3)CC2)cc1,3,-93*,1,-9,-29,-4%
COC(=O)CCC(=O)Nc1ccc(Cl)c(Cl)c1,6,-8,-25,-7,5,nt
CCCCn1c(N)c(N(CC)C(=O)c2cc(Br)ccc2Cl)c(=O)[nH]c1=O,-3,-5,-1,2,3,8%
CCCNC(=O)c1ccc(Cn2cc(C(F)(F)F)ccc2=O)cc1,6,2,-13,-1,5,0%
C/C(=N\NC(=O)c1ccc(Cn2cc(Br)cn2)o1)c1cccc(NC(=O)C(C)(C)C)c1,5,38,-19,-4,18,0%
Cn1c(CC(=O)NNC(=O)c2cncc(Br)c2)nc2ccccc21,nt,26,nt,nt,1,-4%
Cc1cc(OCc2cc(C(=O)NCC3(C)COC3)no2)cc(C)c1Cl,22,2,-41*,-2,0,-6%
O=C(CN1CCC(n2nnc3cc(F)ccc32)CC1)NCCc1nc2ccccc2[nH]1,1,-65*,1,-4,-34,nt
CC(=O)c1cccc(CN2CCN(Cc3ccc(F)cc3)C(CCO)C2)c1 (stereo not given),4,?,-15,-4,-4,-1%
COc1ccc(SN=C2C(C)=CC(=O)C=C2C)cc1,3,?,5,4,-17,6%
N#CC[C@H](c1ccccc1)N1CCN(Cc2ccccc2)CCC1=O,1,-10,0,-3,34*,1%
Cc1ccc(C)c(S(=O)(=O)N/N=C/c2ccc(C(=O)O)cc2)c1,5,-19,2,-1,-19,-5%
C=CCSc1nc(Oc2ccccc2)c2sccc2n1,16,?,-5,-7,-5,-3%
O=C(NC(=O)N1CCN(c2cccc(Cl)c2)CC1)c1ccc(Cl)cc1,10,?,-37*,-19,-9,2%
CC(C)C[C@@H](CNCC(=O)[C@H](C)NC(=O)c1[nH]cnc1C(=O)N[C@@H](C)CN)NC(=O)c1nc[nH]c1C(=O)N[C@@H](CC(=O)O)C(=O)O,nt,-12,nt,nt,32*,13%
CCOc1ccc(CCNC(=O)c2sc3nc4n(c(=O)c3c2C)CCCC4)cc1OCC,10,nt,-11,-6,8,-5%
COC(=O)c1sc(NC(=O)COc2c(C)cccc2C)nc1C,1,11,3,6,-4,3%
Cc1cccc(CSCc2ccc(C(=O)NC3CCCC3)o2)c1,17,16,-46*,-12,-7,-4%
CCOC(=O)CSc1nc2ccc(NC(=O)COc3ccccc3)cc2s1,10,nt,-36*,-2,-5,-1%
SMILES,D1 agonist,DRD3 antagonist,D1 antag,D1 potentiator,DRD3 agonist,ERG-DNA inh
CCc1ccc(C(=O)C(C)OC(=O)Cc2n[nH]c(=O)c3ccccc23)cc1 (stereo not given),3,9,-17,31*,13,0%
CCCCN1C(=O)C(CC(=O)NCc2cccs2)CC(C(=O)N(CC)CC)=C1C (stereo not given),nt,-6,nt,nt,-6,nt
Clc1ccc(-c2nnn3c2nc(N2CCCCC2)c2ccccc23)cc1,3,nt,19,2,-1,1%
COC(=O)c1ccc(C2c3[nH]c4ccccc4c3C[C@H]3C(=O)N(C4CCN(Cc5ccccc5)CC4)CC(=O)N23)cc1 (stereo not given in full),5,-61*,21,5,-21,4%
CCOc1ccc(S(=O)(=O)N2CCCC(C(=O)NCc3ccncc3)C2)cc1Cl (stereo not given),13,-4,-31*,-4,-2,3%
COc1ccccc1CN1CCC(CNS(=O)(=O)c2cc(-c3cc(C)no3)ccc2OC)CC1,8,1,-7,-2,-7,2%
O=c1c2ccc([N+](=O)[O-])cc2ncn1CCOc1ccc(Cl)cc1,0,62,-12,-7,6,5%
CCCOc1ccc(CNC(=O)Cn2cc3c(n2)-c2c(oc(C(=O)N4CCOCC4)c2C)CC3)cc1,5,nt,-9,-2,4,-4%
CCN(Cc1nc(-c2cccc(C)c2)no1)C(=O)c1ccc2c(c1)OCO2,35*,-7,7,nt,-21,17%
BrC(=C\c1ccccc1)/C=N/Nc1nc(N2CCOCC2)nc(N2CCOCC2)n1,0,0,3,-1,-5,-4%
Cc1ccc(NC(=O)CN(C)C(=O)CCOc2ccccc2C)cc1,2,0,7,0,1,11%
Fc1ccccc1N1CCN(CCCNc2ccc3nncn3n2)CC1,2,-61*,-1,nt,46*,-8%
O=S(=O)(Nc1nc2n(n1)C(c1ccc(F)cc1)C=C(c1ccccc1)N2)c1ccc(Cl)cc1 (stereo not given),3,nt,8,-3,20,0%
CC(C)c1ccc(C(=O)CSc2ncn[nH]2)cc1,3,-5,-18,-7,2,-5%
CCC1=NN(C(=O)C(=O)NCCc2ccccc2)C(O)(C(F)(F)F)C1 (stereo not given),0,-65*,5,-12,-16,nt
Cc1cc(C)nc(/N=C(\N)Nc2ccc(SC(F)F)cc2)n1,43*,13,-49*,-7,9,4%
CCOC(=O)N1CCC(NC(=O)C2CCCN(Cc3nc(-c4ccc(CC)cc4)oc3C)C2)CC1 (stereo not given),37*,-2,-34*,-5,1,4%
CCCCn1c(N)c(N(CCOC)C(=O)C2CCN(C(=O)c3ccc(F)cc3)CC2)c(=O)[nH]c1=O,1,28,7,-2,2,-19%
